molecular target: AMP-activated protein kinase, AMPK (Homo sapiens) (UniProt P54646+O43741+P54619+Q9UGJ0+Q9Y478+Q13131+Q9UGI9); experiment: AMP-dependent Kinase enzyme assay. An in vitro enzyme assay that detects ADP turnover that is directly proportional to AMPK activity. This uses naive AMPK that is activated during the assay with MK-8722; assay type: functional; set-up: scale not given: direction of the effect not stated beside the values; conditions: 30 µM

SMILES	Percent Effect [%]
COc1c(C)cnc(CN2CCCC2c2noc(C)n2)c1C (stereo not given)	-12
Cc1cccc(OC2CCN(Cc3ncc[nH]3)CC2)c1	-0.938
COc1ccccc1C(C)(C)NC(=O)Nc1ccc(F)c(C(N)=O)c1	-5.46
CN(CCOc1ccc(C#N)cc1)CC1CC1	22.9
COCC(C)NC(=O)c1sccc1-n1cnnn1 (stereo not given)	15.6
Cc1ccc(NC(=O)CN[C@H](C(N)=O)C(C)C)cc1F	-14.9
O=S(=O)(NCc1ccnc(-n2ccnc2)c1)c1cncc(F)c1	-5.49
Cc1nn(CCC(=O)NC2CCCOC2)c(C)c1C (stereo not given)	12.2
CC(C)Cn1ncc(C(=O)NS(=O)(=O)c2ccccc2)c1C1CC1	4.86
NC1CCc2nc(-c3cccnc3)nc(Nc3ccc(F)cc3)c2C1 (stereo not given)	27.2
O=C(c1ccnc(CC2COc3ccccc3C2)c1)N1CCCC1 (stereo not given)	7.97
CN(C)C(=O)N1CCCC(C(=O)N(C)Cc2cnc(N)nc2)C1 (stereo not given)	-2.52
Cc1cc(N2Cc3cnn(CCO)c3C2)nc(-c2ccccc2)n1	4.37
CCc1oc(C(=O)NC(C)c2ncn[nH]2)cc1CN1CCCC1 (stereo not given)	-1.83
N#Cc1cccc(S(=O)(=O)NC2CCN(CC(F)(F)F)C2)c1 (stereo not given)	-2.39
Clc1cc(NCc2nccs2)nc2[nH]ccc12	15.1
CCn1c(C2CCNCC2)nn(CCn2cncn2)c1=O	3.82
NC(=O)c1ccnc(N2CCCC(CO)(Cc3ccccc3)C2)c1 (stereo not given)	11.6
Cn1ncc2c1CCCC2NCc1ccc(OCc2cccnc2)cc1 (stereo not given)	2.53
O=C(c1cnccn1)N1CCCC(C2=Nc3ccccc3S(=O)(=O)N2)C1 (stereo not given)	22

SMILES	Percent Effect [%]
CN(Cc1cc(Br)c2c(c1)OCO2)Cc1cscn1	-9.1
CNC(=O)c1sc2ncccc2c1C1CCN(C(=O)CCOC)C1 (stereo not given)	21.5
COC(=O)c1ccc(N(C(=O)c2cccnc2C)C(C)C)c(C)c1	-5.67
CNS(=O)(=O)CC(=O)NCc1cc2c(s1)CCCCC2	-1.26
CCc1cnc(C(C)NC(=O)N2CCCN(CC(F)F)CC2)s1 (stereo not given)	-2.53
O=C(c1ccc(-n2cnnc2)cc1Cl)N1CCCC2(CCNC2)C1 (stereo not given)	0.724
Cc1cc(N2Cc3cnn(CCO)c3C2)nc(-c2ccccc2O)n1	28.4
Cn1ccnc1-c1cn(CCCc2csc(N)n2)nn1	-21
COc1ccc(NC(=O)N2CCCC(CO)C2)c(C)c1 (stereo not given)	-4.81
CCc1c(C)nn2c(O)cc(C3CCN(C(=O)c4ccccn4)C3)nc12 (stereo not given)	4.34
Cc1ccc(CNC(=O)NCc2nccn2C)c(OC(C)(C)C)c1	11.3
O=C(CC1COCCN1)N1CCC(N2CCc3ccccc3C2)CC1 (stereo not given)	-4.72
COCC(C)(O)CNC(=O)c1cc(-c2ccc(F)cc2)nn1C (stereo not given)	2.75
OCCN1CCN(Cc2coc(-c3ccccc3Cl)n2)CC1	-12.1
CC(NC(=O)C(C)(C)C)c1cc(O)nc(-c2cccnc2)n1 (stereo not given)	6.37
CC(C)c1cc(C2CCN(C(=O)Cn3nc4ccccc4n3)CC2)[nH]n1	13.1
CO[C@@H]1CCC[C@@H](NC(=O)c2cccc(F)c2)[C@H]1O	10.3
CCC(=O)NC(CC)c1ccccc1C (stereo not given)	7.08
CCc1ccc(C(=O)NC2CCCN(c3ccn(C)n3)C2=O)o1 (stereo not given)	-0.669
COc1ccc2c(c1)OCC(C(=O)NCc1ncc3c(n1)CCC3)C2 (stereo not given)	-0.599
